Rows were chosen to be rich in hits. Some 2.6% of all compounds tested hit in one or more screens of this group.
Cruzain inh Det: cruzain (T. cruzi) inhibition with detergent; purified cruzain, Z-FR-AMC fluorescence, 0.01% Triton; Potency, µM, inactives show max response, negative = inhibition, usual class: inhibitors; AID 1478; 0.43% of 200,000 active; P25779;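 further: plate controls were neutral wells for no effect and buffer without enzyme for full effect; nearly all actives have a fitted effect of over 40% in size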
Target sequence (P25779 123-467 limits assumed): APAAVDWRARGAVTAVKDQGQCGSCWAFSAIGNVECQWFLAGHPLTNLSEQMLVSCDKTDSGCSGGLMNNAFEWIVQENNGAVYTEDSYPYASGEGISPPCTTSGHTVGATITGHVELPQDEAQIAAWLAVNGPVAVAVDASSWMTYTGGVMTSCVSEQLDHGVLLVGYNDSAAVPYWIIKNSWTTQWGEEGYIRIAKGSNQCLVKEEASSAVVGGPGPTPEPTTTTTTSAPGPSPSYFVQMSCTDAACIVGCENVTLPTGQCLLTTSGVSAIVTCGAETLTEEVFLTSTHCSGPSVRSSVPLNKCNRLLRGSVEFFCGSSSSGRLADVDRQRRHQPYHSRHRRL
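Sodium acetate buffer (100 mM, pH 5.5) containing 5 mM DTT and 0.01% Triton X-100 hosted 1.5 nM cruzain and test compound for 15 min at room temperature. Cleavage of 2 uM Z-FR-AMC was then tracked by fluorescence.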
Cruzain inh noDet: blocks cruzain activity in detergent-free assay | Potency, µM, inactives show max response, negative = inhibition, most hits filed as inhibitors | purified cruzain, Z-FR-AMC fluorescence, no detergent | 2.3% of 200,000 active | P25779 | AID 1476;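 further: plate controls were enzyme without inhibitor for no effect and buffer without enzyme for full effect; nearly all actives have a fitted effect of over 40% in size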
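Detergent-free condition (0.00005% Triton X-100) in acetate buffer pH 5.5 with DTT. 1.5 nM enzyme and compound were pre-mixed 15 min, then 2 uM Z-FR-AMC substrate added; reaction progress from fluorescence change between first and third reads (60 s).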
An asterisk follows results filed as active; ? = inconclusive. The call rests on the fitted dose curve; in most records, active means well fitted curve in the direction sought with a large enough effect; inconclusive means small, poorly fitted or top-dose-only effect, or another doubt; inactive means no such curve, though single readings can be large; an effect the other way counts as inactive or inconclusive. Potency means the concentration at half of the fitted maximal effect.

SMILES | Cruzain inh Det | Cruzain inh noDet
CCC(=O)Nc1ccc(-c2csc(NNC(C)=O)n2)cc1 | -4% | -9%
COc1ccc(/C=C/C(=O)Nc2cc(C)nn2-c2nc3ccccc3[nH]2)cc1 | -29% | ?
COc1ccc(/C=N/NC(=O)c2nn(-c3ccccc3)c(=O)c3c(N)scc23)cc1 | -10% | 20µM*
N#Cc1ccc(CSc2nnc(-c3ccc(Br)cc3)o2)cc1 | 1% | -5%
Cc1cc(C)cc(OCC(=O)Nc2ccc(-c3nc4ccccc4o3)cc2)c1 | -2% | 1%
Cc1ccccc1NC(=O)CSc1nc2cc3c(cc2cc1C)CCC3 | -5% | 7%
Cc1ccc(CC(=O)Nc2nc3ccccc3s2)cc1 | -11% | -10%
CSc1nc(C)c(C(=O)Nc2ccccc2)c(C)c1C#N | 0% | -2%
Cc1ccc(C)c(S(=O)(=O)c2cn(Cc3ccccc3)c3cc(F)c(F)cc3c2=O)c1 | -5% | 25µM*
COc1cccc(OCc2cc(C3Nc4ccccc4C(=O)N3Cc3ccco3)ccc2OC)c1 (configuration not stated) | -7% | 16µM*
CCc1ccccc1NC(=O)c1nc2nc(C)cc(C(F)F)n2n1 | 0% | 5%
Cn1c2ccc(F)cc2c2nnc(SCCN3CCCCC3)nc21 | 14µM* | 13µM*
S=C1NCCc2ccccc2C1c1ccccc1 (configuration not stated) | ? | 32µM*
CCC1=C2CC[C@H]3C(=O)N(CC)C(=O)[C@H]3[C@H]2[C@@]2(Cc3ccccc3)C(=NCC3CC3)OC(=O)N2C1=O | 0% | 6%
O=C(Cn1c(=O)oc2ccccc21)Nc1nc(-c2ccc(Br)cc2)cs1 | 1% | 16µM*
COc1cccc(-c2ccc(C#N)c(SCC(=O)NCCc3cccc(Cl)c3)n2)c1 | -4% | 32µM*
Fc1ccc(C2=CC(c3ccc(F)cc3)n3c(nc4ccccc43)N2)cc1 (configuration not stated) | -4% | 9%
Cc1ccc(-c2nnc3ccccc3c2C(=O)Nc2ccccc2F)cc1 | 0% | 25µM*
O=C1N=C(N2CCN(c3cccc4ccccc34)CC2)S/C1=C/c1cccs1 | -10% | 20µM*
N#CC1(Cc2ccccc2)c2ccccc2C=CN1C(=O)c1ccccc1 (configuration not stated) | -5% | -27%
Cc1cccc(-n2c(SCC(=O)c3ccccc3)nnc2-c2ccc(Br)cc2)c1 | 1% | 0%
CCOc1ccccc1NC(=O)c1ccc2c(c1)CCCN2S(C)(=O)=O | 1% | -2%
CCN1C(=O)c2ccccc2Sc2ccc(NC(=O)COc3ccc(Cl)cc3)cc21 | -1% | ?
CCOC(=O)c1c(-c2ccc(C)o2)csc1NC(=S)NC(=O)c1ccccc1Br | -3% | 32µM*
O=C1c2ccccc2C(=O)N1c1ccc(-c2nc3ccccc3o2)cc1 | 4% | 5%
SMILES | Cruzain inh Det | Cruzain inh noDet
Cc1ccc2nc(-c3ccc(NC(=O)CN4C(=O)c5ccccc5C4=O)cc3)sc2c1 | 0% | -10%
O=C(CCSc1nc2ccccc2s1)N/N=C/c1c(O)ccc2ccccc12 | -2% | 13µM*
CC(C)NC(=O)C1CCN(C(=O)N2CC(C)Oc3ccccc32)CC1 (configuration not stated) | -3% | 3%
C=CCn1c(O)c(C2=c3ccccc3=NC2=O)s/c1=N/c1nccs1 | -5% | 8%
Cc1ccn2c(=O)cc(COc3ccc(NC(=O)COc4ccc(C)c(C)c4)cc3)nc2c1 | 2% | 10%
COC(=O)C1=C(c2ccccc2)c2ccccc2S(=O)(=O)N1CC(=O)Nc1ccc(F)c(F)c1 | -9% | -14%
COC(=O)c1c(NC(=O)C2CC2)sc2c1CCCC2 | -6% | -7%
O=C(COC(=O)C(Cc1c[nH]c2ccccc12)NC(=O)c1ccc(Cl)cc1)c1ccc(Cl)cc1 (configuration not stated) | -2% | ?
CCc1ccc(C(=O)COC(=O)CNC(=O)CNC(=O)Cc2ccccc2)cc1 | 3% | -12%
Cc1cc(C)nc(/N=C(/NC(=O)Nc2ccc(Cl)c(Cl)c2)Nc2ccccc2)n1 | -2% | ?
Cc1[nH]c(C)c(CN(C)C)c1CN(C)C | 0% | -6%
O=C(NCCc1cn2ccccc2n1)C1CCCCC1 | -4% | 16µM*
COc1cccc(/C=C2\SC(=O)N(CCC(=O)NNC(=O)c3ccccc3Cl)C2=O)c1 | -5% | ?
COc1ccc2cc(CNc3ccc(C)cc3)c(=O)n(CC(=O)Nc3ccc(OC)c(Cl)c3)c2c1 | -2% | ?
CC1CCCCN1CCCNC(=O)c1sc2ncccc2c1-n1cccc1 (configuration not stated) | -4% | -3%
O=C(COC(=O)COc1ccc(Cl)cc1)NC1CCCCC1 | 0% | 2%
COC(=O)c1ccccc1NC(=O)CN1C(=O)C2CCCN2c2ncc(Cl)cc21 (configuration not stated) | -2% | 10µM*
Cc1ccccc1C(=O)Nc1ccc(S(=O)(=O)N2CCC(c3nc4ccccc4s3)CC2)cc1 | -2% | -6%
O=C(CSc1nc2ccccc2o1)Nc1nc2ccc(Br)cc2s1 | 1% | 10µM*
CCc1cc2c(cc3c(=O)n(CCCC(=O)NCc4cccc(Cl)c4)ncn32)s1 | 0% | -4%
Cc1ccc(CNc2ncccc2-c2nc3cc(Cl)ccc3o2)cc1 | -12% | 10µM*
CCc1ccc2oc(C(=O)Nc3cc(Cl)ccc3OC)cc(=O)c2c1 | 0% | -5%
Cc1ccc(N2C(=O)c3cccc4c(Oc5ccccc5[N+](=O)[O-])ccc(c34)C2=O)c(C)c1 | -7% | 25µM*
CCCCOC(=O)/C(C#N)=C\c1ccc(-c2ccc(Cl)cc2)o1 | 2% | 0%
C[C@@H](C(=O)Nc1ccc2ccccc2c1)[C@@H]1C[C@@]1(C)[C@@H](NC(=O)c1ccccc1)c1ccccc1 | -2% | ?
SMILES | Cruzain inh Det | Cruzain inh noDet
CC(C)CCNC(=O)C1CCC(Cn2c(=O)c3sccc3n(CC(=O)NC(C)C)c2=O)CC1 (configuration not stated) | 0% | -1%
O=[N+]([O-])c1ccc(S(=O)(=O)N2CCn3cccc3C2c2ccccc2F)cc1 (configuration not stated) | -8% | ?
O=C(Nc1ccccc1)Nc1nnc(/C=C/c2ccccc2Cl)s1 | -4% | 25µM*
O=C(Nc1cc(-c2ccccc2F)nn1-c1ccccc1)c1ccccc1Br | 0% | 32µM*
Cc1cc(Cl)c(OCCCN(C)C)c(Br)c1 | 0% | 5µM*
COc1ccc(C2/C=C\CN(C(=O)OCC3c4ccccc4-c4ccccc43)CC(=O)N2Cc2cccc(F)c2)cc1 (configuration not stated) | -2% | 25µM*
COc1cc(/C(C)=N/NC(=S)NC(C)C)cc(OC)c1OC | -7% | 0%
COc1cccc(NC(=O)C2C3CCC4C(CCC32)C4(Cl)Cl)c1 (configuration not stated) | -7% | 10%
Cc1ccc(Cc2cnc(NC(=O)c3ccco3)s2)cc1 | -1% | -9%
Clc1ccc(-c2nnc3sc(-c4ccc(Br)o4)nn23)c(Cl)c1 | -1% | 20µM*
